From PubChem BioAssay AID434973 (Sanford-Burnham Center for Chemical Genomics, 2010) come the findings set out here.

Screen size: about 330,000 compounds; about 4,900 (1.5%) were called active. The sample holds actives, similar compounds and a random draw of the others, so the mix is not that of the screen. Values without a mark were called inactive.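 How the source made its calls: active means inhibition above about 50% at the single test dose (limit read from the data); inactive means the rest.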

The assay has as its target Sentrin-specific protease 7 (Homo sapiens) (UniProt Q9BQF6). Nature of the assay: blockers of human SENP7 peptidase activity – biochemical, luminescence, uHTS, primary screen (AID 434973).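 Further: plate controls were DMSO with enzyme for no effect and no enzyme buffer wells for full effect.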 The settings on record: recombinant SENP7, Z-RLRGG-aminoluciferin luminescence, 40 min; at 5 µM; hits give high values.
With `Cc1ccnc(NC(=O)Cn2ccc([N+](=O)[O-])n2)c1`, the inhibition was 10%.

With `CN(C(=O)c1cc2c(=O)n3ccccc3nc2s1)C1CCCCC1`, the inhibition was -3.91%.

For the molecule `O=C(Cn1cnc2ccccc2c1=O)NNC(=O)c1ccccc1F`, the inhibition is -11%.

For the molecule `O=C(Nc1cccnc1Cl)c1cc(-c2ccccc2O)on1`, the inhibition is 52% (active).

For the molecule `O=C1C(=O)N(CCCN2CCOCC2)C(c2ccc([N+](=O)[O-])cc2)/C1=C(\O)c1ccc2c(c1)OCCO2` (stereo unspecified), the inhibition was 56.5% (active).

Take `CCN1C(=O)c2cccc3c(N)ccc1c23`: the inhibition is 95.9% (active).

Take `CSc1ccc(C#N)cc1NC(=O)c1ccc(Cl)cc1`: the inhibition was 0.394%.

For `CC(=O)Nc1ccccc1NC(=O)c1cc(C)cc(C)c1`, the inhibition was 2.28%.

As to `Cc1ccccc1Nc1nc(-c2cccnc2)cs1`, the inhibition was 54.3% (active).

On to `CCC1CCCCN1CCNC(=O)c1[nH]c(C)c(C(C)=O)c1C` (stereo unspecified), for which the inhibition was 0.149%.

Consider `O=C(Nc1ccc(Cl)cn1)c1ccc2c(c1)OCCO2`, for which the inhibition is 82.6% (active).

For the molecule `CC(C)(C)NC(=O)c1ccc(Cn2cc(C(F)(F)F)ccc2=O)cc1`, the inhibition is -6.25%.

As to `CC1CCc2c(c3ccccc3[nH]c2=O)O1` (stereo unspecified), the inhibition was 4.43%.

As to `CCN(C(=O)C1CCCN(c2nc(-c3ccc(OC)cc3)no2)C1)c1ccc(OC)cc1` (stereo unspecified), the inhibition is -0.167%.

`COc1ccc(-c2[nH]nc(-c3ccccc3)c2-c2nc3ccccc3[nH]2)cc1`: the inhibition was 1.53%.

As for `CCSc1nc2c(c(=O)[nH]1)C(c1cccnc1)C(C(=O)OC(C)C)=C(C)N2` (stereo unspecified), the inhibition is 11%.

With `COc1ccccc1C(=O)Nc1ccc(NC(=O)c2ccco2)c(C)c1`, the inhibition was 50.6% (active).

As to `CC(C)CCN1NC2(CCC(C)CC2)NC1=S` (stereo unspecified), the inhibition was -7.22%.

For `COCCN(CCOC)c1nc(N)c2c(N)nc3c(c2c1C#N)CC(=O)N3Cc1ccc(Cl)cc1`, the inhibition is 58.9% (active).

As to `O=C(Nc1ccc(Cl)cc1)/C(=C1\CCCN1)[N+](=O)[O-]`, the inhibition was 16.3%.

Take `C/C(=N\Nc1ncc(Cl)cc1Cl)c1cccs1`: the inhibition is 47.2%.

For `COCC(C)n1c(SCC(=O)NC2CCCCC2C)nc2ccccc2c1=O` (stereo unspecified), the inhibition was -6.63%.

With `O=C(c1ccc(=O)oc1)N1CCC(C(O)(c2ccccc2)c2ccccc2)CC1`, the inhibition is -5.43%.

With `CCOc1ccc(N2C(=O)/C(=C/c3ccc(C)o3)N(C)C2=S)cc1`, the inhibition was 6.54%.

On to `COc1c(F)c(F)c(-c2csc(N)n2)c(F)c1F`, for which the inhibition was -8.1%.

On to `CCN(CC)CCCNC(=O)COc1ccc2oc3c(c2c1)CCCC3`, for which the inhibition is 3.16%.

Regarding `CCOc1ccc(Oc2nc(C)cc(OC)n2)nn1`, the inhibition was -1.32%.

As for `COc1cccc(C(=O)Nc2nnc(S(=O)(=O)N3CCOCC3)s2)c1`, the inhibition was -5.71%.

As for `Cc1cccc(Nc2nc(-c3ccccc3)cs2)n1`, the inhibition was 92.9% (active).

On to `CCCc1nc2oc3c(OCC)ncnc3c2c2c1COC(C)(C)C2`, for which the inhibition was -3.93%.

Consider `CSCCC(NC(=O)C1CCC(C)CC1)C(=O)NCc1ccco1` (stereo unspecified), for which the inhibition was 0.735%.

`COc1ccc(C(=O)COC(=O)Cn2cnc3c2c(=O)n(C)c(=O)n3C)c(OC)c1`: the inhibition is -3.24%.

On to `O=C(NCCC1=CCCCC1)c1ccc(-n2cncn2)cc1`, for which the inhibition was -9.22%.

On to `COc1cccc(/C=C/c2ccc3ccccc3n2)c1OC(C)=O`, for which the inhibition is -1.58%.

Consider `COC(=O)c1ccc(-n2cnc3ccccc32)nc1`, for which the inhibition is -0.937%.

With `Cn1c2c(c(=O)n(C)c1=O)C1c3ccccc3OCC1C(C)(C)O2` (stereo unspecified), the inhibition was -0.167%.

For `COc1ccc(-c2cn3ccsc3n2)cc1`, the inhibition was 58.5% (active).

Take `CC1CCCC(NC(=O)c2cc(-c3ccncc3)nc3ccccc23)C1C` (stereo unspecified): the inhibition is -16.1%.

As to `Cc1csc(SCC(=O)Nc2sccc2C#N)n1`, the inhibition is 94% (active).

For the molecule `COc1cc(C2/C(=C(\O)c3ccc4c(c3)CC(C)O4)C(=O)C(=O)N2c2nnc(C)s2)cc(OC)c1OC` (stereo unspecified), the inhibition was 0.235%.

As for `CC(=O)Nc1ccc(CN2CCC(Oc3ccc(C(=O)N4CCCC4)cc3)CC2)cc1`, the inhibition is 0.753%.

For `O=S(=O)(NCCS(=O)(=O)N1CCN(c2ccccc2)CC1)c1ccc(F)cc1`, the inhibition is 9.28%.

As for `CNc1nc(Nc2ccc(C)c(Cl)c2)nc(N)c1[N+](=O)[O-]`, the inhibition was 99.9% (active).

Turning to `C[C@@H](NC(=O)OC(C)(C)C)c1nnc(S(=O)(=O)Cc2ccccc2)o1`, the inhibition was -2.96%.

As for `CC(=O)c1sc(NC(=O)CCN2C(=O)C3CC=CCC3C2=O)nc1-c1ccccc1` (stereo unspecified), the inhibition is 0.528%.

Consider `Cc1ccc(CSc2nsc(C)c2C#N)cc1`, for which the inhibition is -2.96%.

Regarding `CCOc1ccc(C(=O)COC(=O)c2ccc(-n3cnnn3)cc2)cc1`, the inhibition was -0.201%.

Turning to `Fc1ccc2nc(N3CCCCC3)sc2c1`, the inhibition was 85.3% (active).

As for `Cc1cccc(NC(=O)c2cccnc2Cl)n1`, the inhibition is 5.58%.

Consider `O=C(c1ccc(CSc2ccccc2)cc1)N1CCCCCC1`, for which the inhibition is 72.6% (active).

Turning to `COc1cccc(C(=O)NNC(=O)c2cccc(F)c2)c1`, the inhibition was 3.09%.

On to `O=C(Cn1ccc([N+](=O)[O-])n1)NCc1cccs1`, for which the inhibition was 71.3% (active).

In the case of `Cn1c(-c2ccco2)nc2cc3ccccc3cc21`, the inhibition was 98.5% (active).

Take `CCOC(=O)c1cc2cc3ccccc3cc2oc1=O`: the inhibition was 7.03%.

With `Cc1cc(NC(=O)C(C)SCC(=O)Nc2ccccc2N2CCCCC2)no1` (stereo unspecified), the inhibition was 7.37%.

Regarding `CCC(C(=O)NC1CCCC1)N(C(=O)c1snc(C(N)=O)c1N)c1ccc2c(c1)OCCO2` (stereo unspecified), the inhibition was 5.07%.

In the case of `Cc1ccc(C(=O)N(CC(=O)NC2CCCC2)c2ccc(F)cc2)s1`, the inhibition is -4.07%.

For the molecule `CCN(CC)S(=O)(=O)c1ccc(N(C)Cc2ccc(C(F)(F)F)cc2)nc1`, the inhibition is -1.06%.

As to `CCCCN(CC)C(=O)c1ccccc1Oc1ccccc1`, the inhibition was 6.13%.

On to `NC(=O)c1ccccc1N=Cc1ccc2ccccc2c1`, for which the inhibition was 66.6% (active).

Turning to `COc1cc(OC)cc(/C(N)=N/O)c1`, the inhibition is 0.905%.

As for `C=CCSc1nnc(NC(=O)c2ccc(NC(C)=O)cc2)s1`, the inhibition was 4.95%.

Regarding `COc1ccc(-c2csc(Cc3nc(O)cs3)n2)cc1`, the inhibition was 23.1%.

For `N/C(=N\OC(=O)CC1CCCCC1)c1ccccc1`, the inhibition was 21.8%.

For the molecule `O=C(Nc1ccc(O)cc1)c1ccc(NC(=O)c2ccco2)cc1`, the inhibition is -10.1%.

Regarding `Cc1ccc(-c2csc(NC3OC(=O)c4ccccc43)n2)cc1` (stereo unspecified), the inhibition is -11.5%.

Turning to `Cc1nc2nc(COc3ccccc3)[nH]n2c(=O)c1Cc1ccccc1`, the inhibition was -6.63%.

With `Cc1ccc(S(=O)(=O)N2CCOCC2)cc1NC(=O)CSc1nnc(N)s1`, the inhibition is -5.72%.

For the molecule `Cc1ccccc1CSc1nnc(CCCCCNC(=O)OC(C)(C)C)o1`, the inhibition is 8.18%.

Regarding `COc1cc(C(=O)NCC2(c3ccccc3)CCCC2)ccc1OC(C)C`, the inhibition was 11.3%.

In the case of `COc1ccccc1-c1nnc(-c2ccc(F)cc2)o1`, the inhibition was 50.3% (active).

Regarding `COC(=O)c1ccc([C@@H](O)[C@H](C)C(=O)CC(=O)OC(C)(C)C)cc1`, the inhibition was 6.36%.

Regarding `Cc1cc(C)nc(NC(=O)c2cccc([N+](=O)[O-])c2)c1`, the inhibition is 2.66%.

Regarding `O=C(Nc1cccc2ccccc12)c1onc2c1CCCC2`, the inhibition was 64.8% (active).

For the molecule `O=C(NCCc1ccccc1)C1CC1`, the inhibition is -1.24%.

As to `Cc1nn(C)cc1C(=O)c1ccccc1`, the inhibition is 7.95%.

On to `O=c1c2c(nc3cc(-c4cccc(Cl)c4)[nH]n13)CCCC2`, for which the inhibition was 66.7% (active).

`CCC(C)Cn1c(O)cc2nn(-c3nc4ccccc4s3)c(=O)c-2c1C` (stereo unspecified): the inhibition is 8.83%.

With `C/C(CC(=O)Nc1ccc(N(C)C)cc1)=N\NC(=O)c1ccccc1F`, the inhibition was -1.56%.

Consider `Cc1ccc(CSc2ccc(S(=O)(=O)N3CCCCC3)cn2)cc1`, for which the inhibition was 14.9%.

With `CN(C)S(=O)(=O)c1cc(NC(=O)CN2C(=O)NC3(CCCc4ccccc43)C2=O)ccc1Cl` (stereo unspecified), the inhibition is -13.5%.

As to `CCc1noc(C)c1C(=O)Nc1nc2ccc(OC)cc2s1`, the inhibition is 53.6% (active).

Consider `COc1ccc(-c2cn3cccnc3n2)cc1`, for which the inhibition was 1.35%.

As for `C[N+](C)(C)CCNC(=O)c1c(O)c2c([nH]c1=O)CCCC2`, the inhibition was 4.83%.

As for `COc1ccc(N=C(C)c2sc3ccccc3c2O)cc1`, the inhibition was 83.7% (active).

Consider `Cc1c(Cl)cccc1NC(=O)NCCCN1CCCC1=O`, for which the inhibition was -2.59%.

Consider `COc1ccc(N2CC(C(=O)NCCN3C(=O)S/C(=C\c4cccnc4)C3=O)CC2=O)c(OC)c1` (stereo unspecified), for which the inhibition is -2.06%.

As for `CCc1ccc(OCC(O)CN2CCN(CCO)CC2)cc1` (stereo unspecified), the inhibition is 7.06%.

For `COc1ccc(-n2nnnc2SCC(=O)c2ccc(OC)c(OC)c2)cc1`, the inhibition is 3.65%.

Take `Cc1cnc(NC(=O)C2CCCC2)s1`: the inhibition was 0.0964%.

Turning to `CCc1ccc(NC(=O)COC(=O)c2cccs2)cc1`, the inhibition was 17.2%.

Regarding `O=c1ccc2cc(S(=O)(=O)NCCCc3ccccc3)ccc2[nH]1`, the inhibition is 4.36%.

Regarding `COc1ccc(Br)cc1C(=O)NC(=S)Nc1cc(-c2nc3ccccc3[nH]2)ccc1C`, the inhibition was 2.43%.

For `NC(=O)CSc1nnc(NC(=O)c2ccc3ccccc3c2)s1`, the inhibition is -4.32%.

Consider `N/C(=N\OC(=O)c1cc(-c2ccccc2)nc2ccccc12)c1ccncc1`, for which the inhibition is -11.9%.

As to `O=C(Oc1ccc(-c2nc(-c3ccccn3)no2)cc1)c1ccccc1`, the inhibition was 99.8% (active).

`COC(=O)Cc1csc(/N=C/c2c(O)n(-c3cccc(C(F)(F)F)c3)c(=O)c3ccccc23)n1`: the inhibition was -1.46%.

Turning to `CC(=O)c1sc(NC(=O)c2ccc(C)cc2)nc1C`, the inhibition is 71.5% (active).

On to `O=C(COc1nc2ccccc2nc1N1CCOCC1)NCC(F)(F)F`, for which the inhibition is -5.55%.

Regarding `Cc1ccc(NC(=O)c2ccccn2)cc1S(=O)(=O)N1CCOCC1`, the inhibition was -1.52%.

With `CN(C)C(=O)c1ccc(NC(=O)COC(=O)c2cc3c(s2)CCCCC3)cc1`, the inhibition was -2.04%.
